Rows were chosen to be rich in hits. Some 21% of all compounds tested hit in one or more screens of this group.
Shiga toxin inh: A qHTS for Small Molecule Inhibitors of Shiga Toxin | Vero cells, Shiga toxin protein synthesis inhibition reporter | hit rate 9.2% among 290,000 | inhibition, % at 38.7 µM; in the data active = inhibition mostly above about 28%, no sharp cut-off; inactive = mostly below about 43%; also: 0% is about no effect
Pf growth 48h: Primary qHTS for delayed death inhibitors of the malarial parasite plastid, 48 hour incubation; P. falciparum luciferase growth in erythrocytes, 48 h; Potency, µM (doses to about 28.7 µM), without a hit: at the top dose activity change, negative = inhibition, most hits filed as inhibitors; hit rate 5.9% among 310,000; AID 504832, 2011; also: potency is read from the fitted curve at half-maximal effect; % is scaled to controls: 0 for no effect and ±100 for the full control effect
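A one-generation exposure of luciferase-tagged malaria parasites in RPMI 1640/Albumax erythrocyte culture, 37 C and 5% CO2. Inhibition is inferred from decreased luminescence after adding detection reagent.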
Pf growth 96h: Primary qHTS for delayed death inhibitors of the malarial parasite plastid, 96 hour incubation. Potency, µM (series often up to 28.7 µM), for inactives: at the highest dose activity change, negative = inhibition, most hits filed as inhibitors. AID 504834, 2011. P. falciparum luciferase reporter growth, 96 h. hit rate 6.9% among 320,000; also: potency is read from the fitted curve at half-maximal effect; % is scaled to controls: 0 for no effect and ±100 for the full control effect
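96 h incubation, 37 C, 5% CO2, of luciferase-reporter P. falciparum-infected RBCs (2% hematocrit, 0.05% parasitemia final) with test compounds; endpoint luminescence.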
NS1 function inh: qHTS Assay for Inhibitors of Influenza NS1 Protein Function | Potency, µM (highest dose often 46.1 µM), for inactives: top-dose activity, positive = more growth | hit rate 0.4% among 270,000; calls by dose curve; also: potency is read from the fitted curve at half-maximal effect; actives are rising curves; nearly all actives have a fitted effect of over 50% in size
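Read-out: OD600 growth recovery of NS1-expressing budding yeast. Cells grown overnight at 30C in -URA glucose medium, washed, resuspended and diluted 1:100 in 2% galactose assay medium, pH 6.0. Same strain lacking NS1 served as positive control.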
SARS PLP yeast: qHTS of Yeast-based Assay for SARS-CoV PLP. AID 485353, 2010. S. cerevisiae expressing SARS-CoV PLpro, growth rescue. hit rate 0.19% among 330,000. Potency, µM (highest dose often 32.9 µM), for inactives: top-dose activity, positive = growth rescue, usual class: activators; calls by dose curve; also: potency is read from the fitted curve at half-maximal effect; 0% is about no effect; nearly all actives have a fitted effect of over 55% in size
CHX counter: Cycloheximide Counterscreen for Small Molecule Inhibitors of Shiga Toxin. cell reporter, cycloheximide protein synthesis inhibition counterscreen. max response, %. hit rate 12% among 300,000; in the data active = max response mostly above about 13%, no sharp cut-off; inactive = mostly below about 14%; also: read at 38.3 µM for the half of the compounds with a filed dose; 0% is about no effect
The depositor's hits bear a star; i = inactive; ? = inconclusive; / = no result shown; [ ] = remark or other dose. Unless noted, calls follow the shape of the dose curve; as a rule, active = well fitted inhibition curve with a large enough effect; inconclusive = small, poorly fitted or top-dose-only effect, or another doubt; inactive = no such curve, though single readings can be large or run the other way.

SMILES | Shiga toxin inh | Pf growth 48h | Pf growth 96h | NS1 function inh | SARS PLP yeast | CHX counter
CC1CCCC(N2CCN(S(=O)(=O)c3ccccc3)CC2)C1 (centres undefined) | -12 | 24% | ? | 10% | 1% | -1
O=C(CN1CCN(S(=O)(=O)c2ccc(F)cc2)CC1)c1ccc(O)c(O)c1 | -3 | -30% | 0% | / | 3% | 11
Cc1ccc(Cn2c(Sc3ncccn3)nc3c2c(=O)[nH]c(=O)n3C)cc1 | -11 | -9% | -8%[5.75 µM] | 8% | -1% | -1
CC1CCN(C(=O)c2ccc(N(C)S(C)(=O)=O)cc2)CC1 | -7 | 0% | ? | 1% | 5% | 1
Cc1ccc(S(=O)(=O)NCc2ccccc2)cc1C(=O)NCC(C)(C)N1CCOCC1 | / | ? | -4% | / | -1% | /
CC(=O)N1CCOc2cc(S(=O)(=O)Nc3cccc(C(F)(F)F)c3)c(Cl)cc21 | / | 13µM* | ? | / | -1% | /
COc1ccc2cc(CN(CC3CCCO3)C(=O)Nc3ccccc3)c(=O)[nH]c2c1 (centres undefined) | 6 | ? | 38% | -2% | 0% | 7
COc1ccc(S(=O)(=O)N2CCOC23CCN(S(=O)(=O)c2ccc(Cl)cc2)CC3)cc1 | / | 12µM* | ? | / | -5% | /
COC(=O)c1cc(-c2ccc3ccccc3c2)[nH]c(=O)c1C#N | / | / | / | 3% | / | /
CCNC(=S)N(Cc1cccs1)Cc1cc2cc(OCC)ccc2[nH]c1=O | -11 | ? | ? | 8% | -19% | -2
CCCCCC1CC(=O)C=C(C)C1C(=O)OC (centres undefined) | -9 | -18% | -4% | -3% | 2% | -1
O=[N+]([O-])c1ccccc1NC(=S)N/N=C/c1ccc(O)c(O)c1 | 74* | 392% | 300% | 7% | 0% | 22*
CNC(=O)c1ccsc1NC(=O)CS(=O)(=O)c1ccccc1 | / | 12% | 10% | / | -1% | /
O=C(NCc1cccs1)c1cnc(Cl)c(Cl)c1 | 45* | 10% | 9% | / | 1% | 30*
O=c1c2ccccc2[nH]c(=S)n1CCCN1CCN(C2CCCCC2)CC1 | -7 | 13µM* | / | 2% | 0% | -1
CCCCN1C(=O)C(=O)N(CC(=O)Nc2cc(Cl)ccc2OC)C1=O | / | 24% | ? | / | -3% | /
NNC(=O)COc1ccccc1[N+](=O)[O-] | 18 | 11% | 21% | 2% | -1% | 25*
COC1c2ccccc2C(=O)N1CCc1ccc(Cl)cc1 (centres undefined) | 41* | 22% | ? | -20% | -2% | 16*
NC(=O)NC(=O)COC(=O)c1ccc2noc(-c3ccccc3)c2c1 | 44 | 11% | 11% | 6% | -2% | -4
CC(=O)Oc1ccc(C(=O)O)c(OC(C)=O)c1 | -4 | -1% | ? | 4% | 0% | -1
O=C(Nc1nnc(C2CC2)s1)c1ccco1 | 107* | 190% | 124% | / | 0% | 29*
CC(=O)N1c2ccc(S(=O)(=O)N(C)CC(=O)NC(C)c3ccccc3)cc2CC1C (centres undefined) | 4 | -12% | 9.3µM* | 3% | 1% | -2
Cc1ccc(NC(=O)c2cccs2)cc1 | 81 | / | 66% | -83% | -13% | 53*
CC(C)c1ccc(OCC(=O)N(Cc2ccccc2)c2ccccn2)cc1 | 17 | -26% | ? | -29% | -11% | 14*
C/C(=N\N=C1/NC(=O)C(C)S1)c1ccc([N+](=O)[O-])cc1 (centres undefined) | 9 | 4% | -30% | -21% | 4% | -2
CCOC(=O)c1ccc(N2CCN(c3ccc(F)cc3)CC2)c(NC(=O)Nc2cccc(OC)c2)c1 | -10 | ? | ? | 6% | -17% | -2
C/C(CC(=O)Nc1ccc(Cl)cc1Cl)=N\NC(=O)c1ccco1 | 116* | 22% | 18% | 4% | -11% | 37*
O=C(Nc1ccc(O)cc1)c1c(O)c2c([nH]c1=O)CCCC2 | 146* | 345% | 28% | / | 3% | 44*
CC(C)c1ccc(CNc2ncc(Br)cn2)cc1 | 32* | 90% | 12% | 2% | 1% | 17*
O=C(Nc1ccc2c(c1)C(=O)NC2=O)c1ccc2ncsc2c1 | 92* | 155% | 192% | 7% | 0% | 22*

Source: PubChem BioAssay (National Center for Advancing Translational Sciences (NCATS))
